Experimental data reported in PubChem BioAssay AID720690 (Broad Institute, 2013).
Results with a measured potency or affinity are listed apart. Unmarked numbers belong to inactive results.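 How the source made its calls: active means every repeat run showing a signal drop whose fitted half-maximal concentration is at most twice the top tested concentration; inconclusive means repeat runs disagree, or flat partial drop, or poor fit; inactive means the rest.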

Experiment: HEK293T cytotoxicity, dose response, cytotoxicity control for miR-122 modulator project, cell-based, activator set, cherry-pick (AID 720690);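 further: 0% = neutral control wells and -100% = MG132 cytotoxic control wells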
Conditions: HEK293T viability, CellTiter-Glo luminescence, 48 h; series mostly up to 26 µM; activity change, negative = cytotoxicity: at the top concentration

Structure (SMILES) | activity change, negative = cytotoxicity
COc1cccc(CNC(=O)C[C@H]2CC[C@@H]3[C@@H](COc4ccc(NC(C)=O)cc4C(=O)N3C)O2)c1 | -11.6%
COc1cccc(-c2nc(NCCN3CCOCC3)c3ccccc3n2)c1O | -17.9%
Cc1cc(C)cc(NC(=O)c2ccc(CSc3nnc(C)s3)cc2)c1 | -16.6%
COC(=O)C[C@H]1CC[C@H]2[C@@H](COc3ccc(NC(=O)Nc4c(C)noc4C)cc3C(=O)N2C)O1 | 4.81%
COc1ccc(NC(=O)COC(=O)CCCc2c[nH]c3ccccc23)cc1 | 1.82%
c1cnc(N2CCN(Cc3c[nH]c4ccccc34)CC2)nc1 | 11.4%
CCCC(NS(=O)(=O)c1ccc(Br)cc1)C(=O)O (centres undefined) | -25.6%
CC(C)C#Cc1ccc2c(c1)O[C@H](CN(C)C(=O)c1ccncc1)[C@H](C)CN([C@@H](C)CO)S2(=O)=O | 2.1%
C/C(=N\Nc1cc(N2CCCCC2)nc(C)n1)c1ccc(Br)cc1 | -41.1%
CC(=O)Nc1ccc2c(c1)C(=O)N(C)[C@H]1CC[C@H](CC(=O)Nc3ccccc3Cl)O[C@@H]1CO2 | 0.573%
CNC(=O)C[C@H]1CC[C@@H]2[C@@H](COc3ccc(NC(=O)Nc4ccc(Cl)cc4)cc3C(=O)N2C)O1 | 2.16% [at 23.5 µM]
CCC(=O)N1C[C@H]2[C@@H](c3ccccc31)[C@H](CO)N2C(=O)Nc1ccccc1F | -2.63% [at 23.5 µM]
CCC(=O)N1[C@@H](CO)[C@@H](c2ccccc2)[C@@H]1CN(C(C)C)S(C)(=O)=O | 9.06%
C[C@@H]1CN([C@H](C)CO)S(=O)(=O)c2ccc(C3=CCCC3)cc2O[C@@H]1CN(C)C(=O)c1ccc(F)cc1 | -21.9%
COCC(=O)NC[C@@H]1[C@H](c2ccc(C3=CCCC3)cc2)[C@H](CO)N1C(=O)C1CC1 | -13.9%
COc1nnc(-c2ccc(N3CCOCC3)c(NC(=O)c3ccccc3)c2)c2ccccc12 | 4.67%
Cc1nn(C)cc1NC(=O)C[C@@H]1CC[C@H]2[C@@H](COc3ccc(NC(=O)Nc4cccc(Cl)c4)cc3C(=O)N2C)O1 | 3.14%
CO[C@H]1CN(C)C(=O)c2cc(NC(=O)c3ccccc3F)ccc2OC[C@@H](C)N(C)C[C@@H]1C | -1.08%
COCC(=O)Nc1ccc2c(c1)C(=O)N(C)[C@H]1CC[C@@H](CC(=O)NCCCN(C)C)O[C@H]1CO2 | -10.1%
CC(=O)N1[C@H](CO)[C@@H](c2ccccc2)[C@H]1CN(C(=O)NC(C)C)C1CCCC1 | -6.13%

Structure (SMILES) | activity change, negative = cytotoxicity
CC(C)C(=O)Nc1ccc2c(c1)C(=O)N(C)[C@@H]1CC[C@H](CC(=O)NCc3cccc(F)c3)O[C@H]1CO2 | 4.42% [at 23.5 µM]
COCC(=O)Nc1ccc2c(c1)C(=O)N(C)[C@@H]1CC[C@@H](CC(=O)NC3CCCC3)O[C@H]1CO2 | 0.953% [at 23.5 µM]
O=C(NCC(c1cccnc1)N1CCOCC1)NC1CCCCC1 (centres undefined) | 0.711%
C[C@@H]1CN([C@@H](C)CO)C(=O)c2cc(NC(=O)Nc3cccc4ccccc34)ccc2O[C@@H](C)CCCCO[C@H]1CN(C)CC1CCCCC1 | -14% [at 12 µM]
CC(=O)Nc1ccc2c(c1)C(=O)N(C)[C@H]1CC[C@H](CC(=O)NC3CCCCC3)O[C@@H]1CO2 | -5.08%
COc1ccc(C#Cc2ccc3c(c2)O[C@H](CN(C)C(=O)CN2CCOCC2)[C@H](C)CN([C@@H](C)CO)S3(=O)=O)cc1 | -13%
C[C@H]1CCCCO[C@@H](CN(C)CC2CCCCC2)[C@@H](C)CN([C@@H](C)CO)C(=O)c2cc(NC(=O)Nc3cccc4ccccc34)ccc2O1 | -16.9% [at 12 µM]
CCNC(=O)C[C@H]1CC[C@H]2[C@@H](COc3ccc(NC(=O)c4ccccc4)cc3C(=O)N2C)O1 | -7.25%
Cn1c(-c2ccc(N)cc2)nc2ccccc21 | -17.9%
COCC(=O)N(C)C[C@H]1Oc2cc(-c3ccc(C#N)cc3)ccc2S(=O)(=O)N([C@@H](C)CO)C[C@H]1C | 5.09%
CCN(C[C@H]1[C@H](c2ccccc2)[C@H](CO)N1C(=O)COC)S(C)(=O)=O | -10.6% [at 23.5 µM]
COc1cc(C(=O)Nc2ccc(S(=O)(=O)N3CCCCC3C)cc2)cc(OC)c1OC (centres undefined) | 41.5%
O=C(CC(F)(F)F)N1C[C@H]2[C@@H](c3ccccc31)[C@H](CO)N2C(=O)Cc1cccnc1 | -9.44%
C[C@H](CO)N1C[C@H](C)[C@@H](CN(C)Cc2ccc(-c3ccccc3)cc2)Oc2ncc(C#CCN(C)C)cc2C1=O | -27.3%
CCN(CC)CCNc1nc(-c2ccccc2)nnc1C(F)(F)F | -4.86%
CCCNC(=O)Nc1ccc2c(c1)C(=O)N(C)[C@@H]1CC[C@H](CC(=O)NCC3CCCCC3)O[C@H]1CO2 | 3.61%
CCOC(=O)c1nc(C)n(-c2ccc(Cl)cc2Cl)n1 | -2.63%
CC(C)C(=O)Nc1ccc2c(c1)C(=O)N(C)[C@@H]1CC[C@@H](CC(=O)NCC3CC3)O[C@H]1CO2 | -13.5%
N=c1c2c(-c3ccccc3)c(-c3ccccc3)n(Cc3ccccc3)c2ncn1CCCO | -20.2%
